Source: PubChem
DT40 TDP1 CPT = qHTS for Inhibitors of human tyrosyl-DNA phosphodiesterase 1 (TDP1): qHTS in cells in presence of CPT; Potency, µM (titrated, usually from 46.2 µM), for the others: top-dose activity change, negative = growth inhibition, hits mostly inhibitors; 420,000 tested, 12% active; chicken DT40 Tdp1-/-;hTDP1 cells + 20 nM CPT, ATP luminescence, 48 h; note: potency is the fitted concentration of half-maximal effect; % is set by controls: 0 for no effect and ±100 for the full control effect; nearly all actives have a fitted effect of over 55% in size
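Chicken DT40 Tdp1-/- cells complemented with human TDP1, 400 cells/well, exposed to compounds plus 20 nM camptothecin for at least 48 h at 37 C; viability read as ATP content by CellTiter-Glo luminescence.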
MCF10A rereplic = A quantitative high throughput screen for small molecules that induce DNA re-replication in MCF 10a normal breast cells. AID 624296, 2012. 350,000 tested, 2.9% active. Potency, µM (titrated, usually from 46.1 µM), inactives show at the top dose activity, positive = re-replication, hits mostly activators. MCF 10A DNA re-replication, Hoechst nuclear intensity, 48 h; note: potency is the fitted concentration of half-maximal effect; % of control where 0% means no effect; nearly all actives have a fitted effect of over 50% in size
SW480 rereplic = A quantitative high throughput screen for small molecules that induce DNA re-replication in SW480 colon adenocarcinoma cells; SW480 DNA re-replication, Hoechst DNA content imaging, 48 h; Potency, µM (highest dose often 46.1 µM), without a hit: at the highest dose re-replication activation, hits mostly activators; 340,000 tested, 1.8% active; AID 624297, 2012; note: potency is the fitted concentration of half-maximal effect; % of control where 0% means no effect; nearly all actives have a fitted effect of over 55% in size
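SW480 cells exposed to compounds for 48 hr at 37 C, 5% CO2, then Hoechst-stained 40 min. Nuclear DNA content imaged by fluorescence scanning (405 nm excitation, 500-530 nm emission); re-replication scored as increased high-intensity nuclei.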
IL1B secr inh = qHTS for Inhibitors of Inflammasome Signaling: IL-1-beta AlphaLISA Primary Screen. THP-1 LPS/ATP IL-1B secretion, AlphaLISA, 16 h; active compounds read low. activity change, % at 57.5 µM. 360,000 tested, 4.7% active. AID 743279, 2014; in the data active = activity change below about -50%; inconclusive = mostly about -30% to -49%; note: % is set by controls: 0 for no effect and ±100 for the full control effect
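THP-1 cells pretreated 1 hr with compounds (up to 57.5 uM final), then stimulated with LPS (250 ng/mL final) plus ATP (1.25 mM final); secreted IL-1B measured by AlphaLISA after 16 hr, decreased signal indicating inhibition.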
DT40 TDP1 no CPT = qHTS for Inhibitors of human tyrosyl-DNA phosphodiesterase 1 (TDP1): qHTS in cells in absence of CPT | DT40 Tdp1-/- hTDP1 cells, no CPT, ATP luminescence, 48 h | Potency, µM (titrated, usually from 46.2 µM), inactives show at the top dose activity change, negative = growth inhibition, actives largely listed as inhibitors | 420,000 tested, 15% active | AID 686978, 2013; note: potency is the fitted concentration of half-maximal effect; % is set by controls: 0 for no effect and ±100 for the full control effect; nearly all actives have a fitted effect of over 55% in size
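Seeded 400 DT40-hTDP1 cells/well (vehicle DMSO, no 20 nM CPT); pinned compounds; ≥48 hr at 37 °C; CellTiter-Glo luminescence as viability measure.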
BCR signal inh = qHTS Assay to Find Inhibitors of Chronic Active B-Cell Receptor Signaling. ABC-DLBCL IkBa-CBG/CBR reporter, luminescence ratio, 4 h. Potency, µM (highest dose often 46.1 µM), for the others: at the highest dose activity change, negative = inhibition, most hits filed as inhibitors. 340,000 tested, 0.05% active. AID 493014, 2011; active = well fitted inhibition curve with a large enough effect in the signal ratio, with a control signal flat, not every such curve was filed as active; inconclusive = small, poorly fitted or top-dose-only effect, or effect the other way, or a change in a side signal; the % refers to the signal ratio;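 note: potency is the fitted concentration of half-maximal effect; plate controls were basal doxycycline-induced cells for no effect and cells given 10 µM MG132 for full effect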
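Cell line TMD8 (human ABC DLBCL), stably expressing tet-inducible CBG68-IkBa fusion and CBR; IMDM/0.5% FBS; cpd up to 46 uM; dox induction, 4 h, 37C/5% CO2; dual luminescence; green/red ratio; MG132 control.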
* marks the source's active call; other numbers are inactive results; u = inconclusive; x = no result given; [ ] = remark or other dose. Only some compounds are listed: those with a hit (about 19% of all), similar ones and a draw of the others. Unless noted, calls come from the whole dose curve; as a rule, active = well fitted curve in the direction sought with a large enough effect; inconclusive = small, poorly fitted or top-dose-only effect, or another doubt; inactive = no such curve, though single readings can be large; an effect the other way counts as inactive or inconclusive.

SMILES | DT40 TDP1 CPT | MCF10A rereplic | SW480 rereplic | IL1B secr inh | DT40 TDP1 no CPT | BCR signal inh
Cc1cc(C)c(NC(=S)NC(=O)c2ccccc2)cc1C | 20.6µM* | x | x | 2.5 | 8.2µM* | x
CCNc1ncc2nc(-c3cccc(C#N)c3)c(=O)n(CCC#N)c2n1 | -0.6% | x | x | x | 0.5% | x
CCSc1ncc(Cl)c(C(=O)N(Cc2ccccc2Cl)C2CCS(=O)(=O)C2)n1 (configuration not stated) | 18.4µM* | x | x | x | 14.6µM* | x
COC(=O)[C@@H]1CCCN1C(=O)c1c(OC)cc(=O)n2c1CCN(Cc1ccc3nsnc3c1)CC2 | 0.9% | x | x | x | -15.4% | x
O=S(=O)(c1ccc(Br)s1)N1CCN(c2ccnc3cc(Cl)ccc23)CC1 | u | -13.1% | -29.6% | x | 18.4µM* | u
Cc1ccc(N(CC(=O)N2CCN(c3ccc(F)cc3)CC2)S(=O)(=O)c2c(C)nn(C)c2C)cc1 | u | 5.5% | -7.8% | -24.7 | u | -0.4%
Cc1ccc(NC(=O)Cn2nc(C)c3nn(-c4ccc(Cl)cc4)c(C)c3c2=O)cc1F | u | x | x | x | 16.4µM* | x
Cc1ccc(-n2ncc(C(=O)NCCCN3CCCCC3)c2C2CCN(C(=O)OC(C)(C)C)CC2)cc1 | u | x | x | x | -29.1% | x
COC(=O)N/N=C/c1cc(C)n(-c2ccc(Br)cc2)c1C | -22.2% | -4.5% | 7.3% | -6.3 | u | 0.1%
COc1ccccc1OCC(=O)NCCSCc1ccccc1Cl | u | 10.0% | -2.1% | -5.3 | 18.4µM* | 5.4%
CS(=O)(=O)N(Cc1ccccc1)c1ccc(C(=O)Nc2ccccc2C(=O)O)cc1 | -4.4% | -5.4% | -24.3% | -1.7 | -28.7% | -0.3%
CC(=O)Nc1ccc(NC(=O)C(C)OC(=O)c2cccc(S(=O)(=O)N3CCCC3)c2)cc1 (configuration not stated) | -12.4% | 0.7% | -7.5% | 2.7 | -3.7% | 3.5%
CO[C@H]1CN(C)C(=O)c2ccc(NS(=O)(=O)c3ccccc3F)cc2OC[C@H](C)NC[C@@H]1C | 3.9% | x | x | -4.6 | -15.6% | x
O=C(COC(=O)c1c(F)cccc1F)Nc1cccc(S(=O)(=O)N2CCCCC2)c1 | -23.4% | x | x | 14.5 | u | x
Cc1ccc(OCC(=O)N/N=C/C=C/c2ccco2)cc1 | 8.2µM* | u | u | -2.0 | 7.31µM* | -5.4%
CCOC(=O)c1sc(NC(=S)NC(=O)c2ccccc2Cl)c(C(=O)OCC)c1C | u | 3.4% | -3.5% | 0.5 | 25.9µM* | u
C#CCOc1c(Br)cc(/C=N/O)cc1OCC | -16.7% | u | -0.7% | 0.0 | 29.1µM* | 14.1%
Cc1ccc(-c2nnc(N3CC(C)OC(C)C3)c3ccccc23)cc1 (configuration not stated) | 29.1µM* | -2.6% | -4.9% | -74.7* | 16.4µM* | -3.2%
O/N=C/c1ccc(OCc2ccccc2)c(Br)c1 | -26.0% | 25.9µM* | u | u | u | u
O=C(CNC(=O)c1ccc2c(c1)OCO2)N/N=C(Br)/C=C/c1ccccc1 | 2.59µM* | 9.2µM* | u | -61.2* | 7.31µM* | u
COc1cccc(CSc2nc3ccncc3[nH]2)c1 | u | -0.3% | 3.7% | 3.6 | 18.4µM* | u
Oc1ccc(CNc2ccccc2F)c2cccnc12 | 2.06µM* | u | u | 105.7 | 2.06µM* | u
COc1ccc(C(=O)NCc2nnc(SCC(=O)N3CCCC3)o2)cc1OC | 11.8% | -5.1% | 3.9% | -55.4* | 10.9% | -0.7%
COc1ccccc1N1CCN(S(=O)(=O)CCNC(=O)c2ccco2)CC1 | 3.5% | x | x | 1.9 | -1.2% | x
O=C(NN=Cc1ccc(O)cc1O)c1ccccc1NS(=O)(=O)c1cccs1 | u | 0.7% | u | 196.0 | 20.6µM* | u
SMILES | DT40 TDP1 CPT | MCF10A rereplic | SW480 rereplic | IL1B secr inh | DT40 TDP1 no CPT | BCR signal inh
COc1cc(=O)n2c(c1C(=O)NCc1ccco1)CCN(Cc1cccc(C)n1)CC2 | 3.7%[9.04 µM] | x | x | x | 4.9% | x
O=C(Nc1ccccc1Cl)c1ccc(C(=O)Nc2ccccc2Cl)cc1 | 3.6% | -8.2% | 6.7% | 1.2 | -0.9% | x
CCOC(=O)C(=CNc1ccc(Cl)cn1)C(=O)OCC | 0.2% | -0.7% | -6.8% | -11.4 | u | u
Cc1cccc(C)c1N1CCN(C(c2cc3ccccc3o2)c2nnnn2C(C)(C)C)CC1 (configuration not stated) | 14.6µM* | x | x | 9.4 | u | x
O=C(COc1ccccc1[N+](=O)[O-])N/N=C/C=C/c1ccco1 | -25.5% | -14.8% | -7.1% | 0.0 | u | u
CC(C)(C)c1nnc(NS(=O)(=O)c2cc(Cl)ccc2Cl)s1 | -19.4% | u | 18.8% | 32.8 | 3.7% | 1.7%
Cc1ccc(S(=O)(=O)n2nc(OC(=O)c3c(-c4ccccc4Cl)noc3C)cc2N)cc1 | 18.4µM* | u | 0.4% | 42.8 | 14.6µM* | u
COc1ccc(NC(=O)CN(C)C(=O)C2CCCO2)cc1 (configuration not stated) | -8.8% | -1.0% | -42.0% | -1.1 | 13.8% | u
CC(C)CSC1=NSC2=NC(=O)/C(=C\c3coc4ccccc4c3=O)C(=N)N12 | 4.2% | 20.6µM* | -9.3% | 3.9 | -25.7% | u
Cc1ccc(CNc2c(C)c(C)nc3nncn23)cc1 | 4.11µM* | x | x | x | 1.16µM* | x
Cc1ccc(C)c(N2C(=N)S/C(=C\c3ccc(-c4ccccc4C(=O)O)o3)C2=O)c1 | 4.3% | 18.4µM* | -18.5% | 4.9 | -2.6% | u
Cc1cc(Br)cn2c(Cc3ccccc3)c(-c3ccc(F)cc3)nc12 | u | x | x | 48.5 | u | x
CN(C)CCNC(=O)c1nn(C)c2c1CCc1ccccc1-2 | 3.7% | 6.9% | -17.3% | -15.2 | u | 6.3%
COc1ccc(C2CC(c3ccccc3)=NN2C(=O)COC(=O)C2CC2)cc1 (configuration not stated) | -6.5% | 4.1% | -0.8% | -14.1 | u | -2.5%
O=C(Nc1cccc(Cl)c1)c1ccc(NCCCN2CCOCC2)c([N+](=O)[O-])c1 | u | u | -0.6%[9.22 µM] | -50.9* | 29.1µM* | u
CCN(CC)C(=O)c1sc2c(c1C)c(=O)n(Cc1ccccc1)c(=O)n2CC(=O)Nc1ccc(OC)cc1 | u | x | x | x | -18.7% | u
COCOCCn1cc(CN2CCS(=O)(=O)N(Cc3ccc(-c4ccc(F)nc4)cc3)C(CC(C)C)C2=O)nn1 (configuration not stated) | u | x | x | -14.2 | u | x
O=C1CCN(Cc2ccccc2)C(=S)N1 | 2.6% | -0.1% | -2.5% | -6.3 | -0.7% | x
Cc1ccc2nc(COc3ccccc3NC(=O)c3ccc(F)cc3)cc(=O)n2c1 | 15.8% | x | x | x | -7.7% | x
